# In the library only some 2.2% were active in any assay of this set; here they are far more common.
# Myeloid diff 2 = promotes myeloid progenitor differentiation; AID 624256; hit rate 1% among 360,000; calls only at 10 µM; ER-HoxA9 myeloid progenitors, lysozyme-GFP differentiation, flow cytometry;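 active = normalized GFP-positive differentiation at or above the plate's own cutoff, the solvent-only control mean plus 3 SD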;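 note: cells exposed to compound for four days before flow analysis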
# Cardiac RTF inh = cardiac RTF calcium desensitization. inhibition, % at 7.15 µM. P19429+P45379. AID 493244. IANBD-labeled cardiac RTF, Ca2+ fluorescence. hit rate 0.12% among 340,000;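 active = inhibition above the mean inhibition of all tested compounds plus 3 SD, cut at about 17% in these data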;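 note: assay run at fixed EC70 calcium of 1.6 mM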
# CRFBP-R2 agonist = CRF-BP/CRF-R2 complex agonism | HEK293 CRF-R2/CRF-BP, calcium dye fluorescence (FLIPR); percent of saturating CRF peptide response | activation, % at 13.2 µM | hit rate 0.46% among 350,000 | AID 588473;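 active = activation of at least 50%, plus an integration ratio under a set limit after plate pattern correction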;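 note: plate controls were neutral control wells without compound for no effect and CRF at EC100 for full effect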
# cardiac RTF act = increases calcium sensitivity of human cardiac regulated thin filaments; IANBD-labeled TnC RTF fluorescence at EC20 calcium; 0% EC20 calcium, 100% full calcium; P19429+P45379; hit rate 0.24% among 340,000; activation, % at 7.2 µM; AID 493008;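 active = activation above the mean over all tested compounds plus 3 SD, cut at about 30% in these data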;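 note: rise in fluorescence read as greater calcium sensitivity of cardiac thin filaments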
# CRFR2-BP antag = antagonists of CRF-binding protein/CRF-R2 receptor complex. AID 588475. HEK293 CRF-R2/CRF-BP, CRF-induced calcium fluorescence. inhibition, % at 11.8 µM. hit rate 0.59% among 350,000;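 active = inhibition of the ligand-induced calcium signal above about 50% at the single tested concentration, limit read from the data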
# Myeloid diff = compounds promoting myeloid differentiation. shares compounds with Myeloid diff 2. ER-HoxA9 myeloid progenitors, GFP/Mac1 double-positive flow. calls only. hit rate 2% among 2,300. AID 651706;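 active = share of green or green-and-red cells above 9 and 9% in run 1 or 4 and 3% in run 2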
# GFP autofluor = compound fluorescence in myeloid differentiation counter-screen; shares compounds with Myeloid diff 2; ER-HoxA9 myeloid progenitors, no estrogen, GFP autofluorescence flow cytometry; vehicle wells 0%, positive control 100%; fluorescence response, % (concentration not given with the values); hit rate 7.4% among 2,300; AID 651707;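 active = over 5% cells positive for green fluorescent reporter, or over 2% positive for both it and APC stain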;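 note: range taken on the double positive population between DMSO and positive control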
# Starred values were filed as active, the others as inactive; i = inactive; . = not tested or not shown; + = active, no number.
SMILES,Myeloid diff 2,Cardiac RTF inh,CRFBP-R2 agonist,cardiac RTF act,CRFR2-BP antag,Myeloid diff,GFP autofluor
NC(CCc1ccccc1)c1csc(Nc2nncc3ccccc23)n1 (stereo not drawn),i,.,.,.,.,.,.
COc1ccc(-n2c(SCC(=O)Nc3cc(C)on3)nc3ccccc3c2=O)cc1Cl,i,0,4,4,-24,i,0
O=C(/C=C/c1cccc(C(F)(F)F)c1)Nc1cccc(C(F)(F)F)c1,i,-24,2,1,2,i,0
CC(C)(C)c1ccc(OCc2ccc(C(=O)NN)o2)cc1,+,-2,0,3,-9,i,0
Fc1ccc(-c2cc3nc(-c4ccccc4)cc(N4CCOCC4)n3n2)cc1,i,0,4,-2,-72,i,0
O=S1OCCN1c1ccccc1 (stereo not drawn),i,-2,7,13,-7,.,.
O=C(c1cccs1)N1C[C@@H](n2cc(-c3ccc(F)cc3)nn2)[C@H](O)C[C@@H]1c1ccc(Cl)cc1,i,.,0,.,-6,i,1
COC(=O)c1ccccc1NC(=O)C1CC=CCC1C(=O)O (stereo not drawn),i,-12,-1,-6,18,i,0
COc1ccc(N(CC(=O)NCCc2ccc(C)cc2)S(=O)(=O)c2c(C)noc2C)cc1,i,-3,1,-4,4,.,.
Cc1cccc(OCCOC(=O)c2c(-c3ccccc3)noc2C)c1,+,-17,-1,8,7,i,1
CCCc1nc2c3ccccc3ccn2c1Cc1ccc(OC)cc1C,+,.,.,.,.,+,1
COc1cc(CC(=O)NCc2ccc3c(c2)OCO3)cc(OC)c1OC,i,-11,-1,2,-4,.,.
CCCC(=O)N1CCN(Cc2ccc3c(c2)OCO3)CC1,i,2,-3,5,20,.,.
COc1cccc(NC(=S)Nc2cccc3ccccc23)c1,i,-3,-1,2,16,i,0
O=C(Cn1nnc(-c2ccc(F)cc2)n1)NC(=O)NC1CCCCC1,i,.,6,.,-9,.,.
COc1ccc(-n2c(=O)c(CCC(=O)N3CCN(c4ccccc4O)CC3)nc3ccccc32)cc1,i,-5,-1,-16,2,i,6.7*
Cc1ccc(NC(=O)Cn2nnc(C(=O)NCc3cccs3)c2N)cc1F,+,1,1,4,-1,i,0
CCc1nc2ccccc2c(C(=O)NCc2ccccc2)c1C,i,-1,0,-1,30,i,0
CC1=C(CC(=O)c2ccccc2)C(=O)c2ccccc2C1=O,+,-8,-5,4,26,i,4.2*
CS(=O)(=O)N1N=C(c2cccs2)CC1c1ccccc1O (stereo not drawn),i,-8,-6,2,-7,.,.
CCN(Cc1ccccc1)C(c1ccc(C(F)(F)F)cc1)c1nnnn1C(C)(C)C (stereo not drawn),i,-1,13,6,4,.,.
Fc1ccccc1OCCCCN1CCCCC1,i,-10,-2,-1,7,.,.
COc1cccc(Cn2nnc(C(=O)Nc3cc(C)ccc3OC)c2N)c1,+,-5,1,5,8,i,88*
Cc1ccc(-c2noc(CN(C(=O)CCN3C(=O)c4ccccc4C3=O)C(C)C)n2)cc1,+,-2,-2,-1,6,i,0
Cc1cccc(-n2c(C)cc(C=C3C(=O)c4ccccc4C3=O)c2C)c1,i,-7,51*,62*,-13,i,0
SMILES,Myeloid diff 2,Cardiac RTF inh,CRFBP-R2 agonist,cardiac RTF act,CRFR2-BP antag,Myeloid diff,GFP autofluor
CCN(CC(=O)Nc1c(F)cccc1F)C(=O)CC1CCCCC1,i,-3,0,15,-1,i,2
S=C(NNc1ccc2ccccc2c1)NC1CCCCC1,i,2,-1,-6,18,i,0
COCCNC(=O)C1(C)CCN(C(=O)/C=C/c2ccccc2)C1 (stereo not drawn),i,.,.,.,.,.,.
Cc1cccc(NC(=O)CCc2nc3sc4c(c3c(=O)[nH]2)CCCC4)n1,i,-17,0,0,-3,.,.
COCCCN1C(=O)C(=O)/C(=C(/O)c2ccc(OC(C)C)cc2)C1c1ccncc1 (stereo not drawn),i,-6,5,-2,6,i,0
CCOC(=O)C1CCN(C(=O)c2cccc(S(=O)(=O)NCc3ccccc3)c2)CC1,i,-8,0,7,0,.,.
Cc1ccc(Nc2nc(=O)c3cccnc3s2)c(Br)c1,+,7,-1,-2,-6,+,1
CCOc1cc(C(=O)Nc2ccc(C)cc2O)ccc1OCC(=O)N1CCOCC1,+,-7,-2,1,2,i,2
CCc1ccc(NC(=O)CSCc2ccc(C(=O)O)cc2)cc1,i,-9,0,1,2,i,0
CN(C)S(=O)(=O)c1ccc(NC(=O)N2CCN(c3cccc(C(F)(F)F)c3)CC2)cc1,i,4,0,-4,-17,.,.
CC(C)Cn1c(N)c(C(=O)COC(=O)c2cnccn2)c(=O)n(C)c1=O,+,-3,2,-3,17,i,1
CN1/C(=C\C(=O)C[n+]2cccc(Br)c2)C(C)(C)c2ccccc21,+,-7,-1,4,-1,i,1
CC(C)(C)c1cc(Cl)c(O)c(NC(=S)NC(=O)c2cccnc2)c1,+,-14,2,2,-9,i,0
CC(C)n1nnnc1SCC(=O)N1CCN(Cc2ccc3c(c2)OCCO3)CC1,i,4,-1,2,2,.,.
CC(=O)Nc1cccc(NC(=O)Cc2ccc3ccccc3c2)c1,i,-5,-1,3,13,.,.
CCOC(=O)C[C@@H]1OC[C@H](C)N1S(=O)(=O)c1ccc(C)cc1,i,.,.,.,.,.,.
CN(CC(=O)Nc1cc([N+](=O)[O-])ccc1Cl)Cc1ccc(Br)cc1,i,4,-1,-1,-5,i,0
CC[n+]1c(C)cc(C)n1-c1ccccc1,i,-2,1,12,1,i,0

# Source: PubChem (several laboratories)
